Screening results deposited in PubChem BioAssay by The Scripps Research Institute Molecular Screening Center.
CHRM4 antagonist: human M4 muscarinic receptor antagonists, primary screen, CHO cells, Fluo-8 calcium fluorescence; CHO-hM4 cells, ACh EC80; inhibition, % at 3 µM; 0.73% of 360,000 active; AID 624125, 2012;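 active means inhibition above its plate's cutoff, the mean inhibition of sample wells plus 3 SD, cut at about 27% in these data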;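 further: 0% = acetylcholine EC80 with DMSO and 100% = DMSO without agonist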
Target sequence (P08173 whole entry, looked up): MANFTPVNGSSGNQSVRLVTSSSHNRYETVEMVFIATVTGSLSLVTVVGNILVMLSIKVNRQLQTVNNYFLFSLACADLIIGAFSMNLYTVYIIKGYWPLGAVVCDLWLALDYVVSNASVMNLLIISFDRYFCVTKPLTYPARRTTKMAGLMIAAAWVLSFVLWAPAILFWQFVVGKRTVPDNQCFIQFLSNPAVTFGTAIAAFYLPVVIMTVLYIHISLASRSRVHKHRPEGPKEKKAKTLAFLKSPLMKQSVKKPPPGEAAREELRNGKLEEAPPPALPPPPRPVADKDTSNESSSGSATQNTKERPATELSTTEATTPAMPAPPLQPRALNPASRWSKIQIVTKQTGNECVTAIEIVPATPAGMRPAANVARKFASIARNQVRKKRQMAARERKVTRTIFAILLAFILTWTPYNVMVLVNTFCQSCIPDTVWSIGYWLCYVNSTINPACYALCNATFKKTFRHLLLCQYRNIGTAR
M4 PAM: human M4 muscarinic receptor positive allosteric modulators, primary screen, CHO-K1 cells, Fluo-8 calcium fluorescence; CHO-K1 hM4/Gqi5, ACh EC20; 0% = ACh EC20, 100% = maximal ACh; Muscarinic acetylcholine receptor M4 (Homo sapiens), P08173; 0.4% of 360,000 active; AID 624126, 2012; activation, % at 3 µM;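 active means activation above its plate's cutoff, the mean activation of sample wells plus 3 SD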
CHO-K1 Ca antag: nonselective inhibitor or artifact in parental CHO-K1 cells | ATP-induced calcium, Fluo-8 fluorescence | 0.6% of 360,000 active | inhibition, % at 3 µM | AID 602250;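 active means inhibition above a per-plate cutoff, the plate's mean sample inhibition plus 3 SD, cut at about 24% in these data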;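 further: 0% = DMSO plus EC80 ATP and 100% = DMSO alone without ATP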
M1 PAM parental: nonselective calcium activators in parental CHO-K1 cells, primary screen, counter-screen for M1 PAM project, cell-based, Fluo-8 calcium fluorescence, full deck, 1536-well. ATP EC20; 0% at ATP EC20, 100% at ATP max. activation, % at 3 µM. 0.02% of 360,000 active. AID 602247, 2012;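 active means activation above the run cutoff, the mean activation of all test compounds plus 3 SD, cut at about 40% in these data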;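 further: peak over basal fluorescence ratio in a 140 s read after ATP addition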
CHRM4 agonist: human M4 muscarinic receptor agonists, primary screen, CHO-K1 cells, Fluo-8 calcium fluorescence. Muscarinic acetylcholine receptor M4 (Homo sapiens), P08173. CHO-K1 hM4/Gqi5; vehicle 0%, full acetylcholine response 100%. activation, % at 3 µM. 0.14% of 360,000 active. AID 624127, 2012;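 active means activation above the run mean over all test wells plus 3 SD, cut at about 32% in these data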;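 further: peak over basal fluorescence ratio per well then scaled between controls; 0% = DMSO wells and 100% = acetylcholine at EC100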
CHO-K1 Ca ag: counter-screen for M1 agonists: effect in parental CHO-K1 cells | Fluo-8 calcium fluorescence; scaled to maximal ATP response, vehicle zero | activation, % at 3 µM | 0.48% of 360,000 active; in the data active means activation above about 15%;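 further: untransfected CHO-K1 host cells lacking M1 receptor as counterscreen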
* marks the source's active call; other numbers are inactive results. Compounds with a hit are over-represented: about 2% of the library has one in this group of screens.

SMILES	CHRM4 antagonist	M4 PAM	CHO-K1 Ca antag	M1 PAM parental	CHRM4 agonist	CHO-K1 Ca ag
Cc1snc(SCc2ccc(Cl)cc2)c1C#N	5.8	-2.2	-2.9	2.9	-0.7	-0.1
COc1ccc(Br)c(C(=O)N2CCCC2(C)C(=O)NCC(C)C)c1 (centres undefined)	-14.6	9.9	26.7*	-16.4	0.5	-0.8
CCCC(=O)Nc1nc(-c2ccccc2)c(CC)s1	7.4	-7.6	15.5	-17.3	-1.4	-0.2
Cc1ccc(S(=O)(=O)N(C)C)cc1NC(=O)c1cc(-c2ccncc2)nc2ccccc12	-11.6	-7.2	-7.2	0.5	16.0	5.6
O=C1NC[C@H](CCCCN2C[C@H](Cc3ccccc3)N(CC3CCCCC3)C(=O)C2=O)N(CCC2CCCCC2)C1=O	1.8	13.1	-17.7	16.4	0.9	0.5
Cc1ccc2nc(NC(=O)C3CC3C)sc2c1 (centres undefined)	-0.8	10.0	-13.7	-2.3	0.8	-0.4
COCCn1c(-c2ccco2)csc1=Nc1cccnc1	0.5	-2.9	-4.6	9.9	-0.4	0.6
COc1ccc([N+](=O)[O-])cc1NC1CCN(C(=O)c2cccs2)CC1	-2.5	17.7*	0.3	22.5	3.3	1.7
O=C(CCN1CCC(c2cccs2)=N1)c1cccs1	-0.4	-1.1	-5.7	7.0	2.0	1.7
CCCCOc1ccc(C(O)(CCN2CCOCC2)c2ccccc2)cc1 (centres undefined)	-7.5	0.4	-15.9	13.7	2.6	4.0
COC(=O)c1ccc(CN2CCC(CO)(Cc3ccccc3Cl)CC2)cc1	27.3*	-24.0	11.9	5.2	1.7	1.1
COc1ccc(Cc2nc3ccc(C(=O)NCc4cccc(C)n4)cc3o2)cc1OC	-14.3	3.9	-4.6	8.6	2.0	0.8
CCn1c(SCC(=O)NNC(=O)c2ccc(C)cc2)nnc1C1CC1	-19.3	0.5	-7.8	6.8	0.2	0.1
CCN(CC(=O)Nc1ccc(NC(C)=O)cc1)C(=O)CN1C(=O)NC(C)(c2ccc3ccccc3c2)C1=O (centres undefined)	-8.1	26.6*	-1.1	-10.3	1.4	0.0
COC(=O)c1ccc(CN2CCCC(CO)(Cc3ccccc3F)C2)cc1 (centres undefined)	7.2	-13.0	15.0	-11.8	3.5	4.0
Cc1ccnc2nc(C(=O)OCCOc3cccc(Br)c3)nn12	-2.0	-1.1	25.5*	-5.0	1.7	-0.1
Cn1c(CSCc2ccc(F)cc2)nnc1SCC(=O)Nc1nccs1	12.4	-14.8	26.3*	8.9	18.0	4.6
CCOC(=O)C1CCC(C(=O)OCC)N1c1ccc(C=O)cc1 (centres undefined)	-4.8	6.0	-0.8	5.1	-1.8	-0.7
Nc1c(C(=O)N2CCOCC2)sc2nc3c(cc12)CCC3	35.3*	14.9	-8.4	-1.7	1.6	0.5
COc1ccccc1NC(=O)Nc1nc(C(C)(C)C)cs1	-16.1	4.4	-25.0	36.7	-0.3	31.0*
Fc1ccc(C[n+]2csc3ccccc32)cc1	27.7*	-6.9	-7.2	-3.5	6.5	0.8
O=C(O)CN(c1ccccn1)S(=O)(=O)c1ccc(Cl)cc1	-4.1	19.7*	-10.5	20.3	0.5	-0.1
O=C(O)CC(C(=O)O)C(c1ccccc1)c1ccccc1 (centres undefined)	-2.6	7.5	-1.8	-1.4	0.9	0.2
COc1cc(NC(=O)C2(C)CCCN2C)cc(OC)c1OC (centres undefined)	1.9	-1.6	28.0*	-14.3	0.2	-0.4
O=S(=O)(c1ccc(NCc2ccccc2)cc1)N1CCOCC1	-12.1	4.1	25.0*	-26.4	5.9	1.4
SMILES	CHRM4 antagonist	M4 PAM	CHO-K1 Ca antag	M1 PAM parental	CHRM4 agonist	CHO-K1 Ca ag
CC1CC(=O)Nc2ccccc2N1S(=O)(=O)c1ccc(F)cc1F (centres undefined)	5.1	-0.6	-8.6	13.7	0.7	0.0
COc1ccc(NC(=O)CCN2CCN(S(=O)(=O)c3ccc(Cl)cc3)CC2)cc1	-9.2	4.8	-35.5	33.0	16.9	4.1
CCOC(=O)c1c(-c2ccccc2Cl)cn2ccccc12	8.1	-10.1	100.0*	10.1	-2.9	1.1
CC1CCCCC12NC(=O)N(CC(=O)Nc1ccccc1-c1ccccc1)C2=O (centres undefined)	2.4	2.4	-29.1	18.1	2.4	1.1
CCCCC(CC(O)COCC(C)C)C(=O)NN (centres undefined)	0.3	7.8	-23.5	8.1	0.4	1.5
O=C(NC1CCCCC1)C(=S)NCCc1ccccc1	-3.6	-0.3	-5.2	8.8	1.2	21.1*
O=C(N/C(=C/c1cccnc1)C(=O)N1CCOCC1)c1ccccc1	-7.5	21.0*	-3.5	12.2	1.0	0.6
CC12CN3CC(C)(CN(C1)C3c1ccccc1)C2O (centres undefined)	-3.4	14.5	-3.6	10.1	2.1	-0.2
Cc1cc(-c2ccccc2)n(-c2ccc(C(=O)N3CCN(c4ncccn4)CC3)cc2)n1	31.7*	-7.7	9.5	-4.7	11.3	3.5
O=C(CN1CCCCC1)Nc1ccccc1-c1ccccc1	68.2*	-16.0	-20.4	-0.5	-1.1	-1.1
COC(=O)[C@]1(C)N[C@H](CN(C)C(=O)Nc2ccccc2)[C@@H]2C(=O)N(C)C(=O)[C@@H]21	-6.2	7.4	-20.6	1.1	0.1	0.1
COc1ccc(CC(=O)N2CCC(CCC(=O)Nc3ccccc3)CC2)cc1	-3.1	-1.4	23.9*	-10.5	3.5	8.4
COc1ccccc1N1CCN(C2CCCN(C(=O)c3oc(C)cc3C)C2)CC1 (centres undefined)	-0.2	-0.9	-6.8	15.9	0.9	-0.2
COc1cccc(C(=O)NC2CCN(CC(=O)Nc3ccccc3Cl)CC2)c1	-4.8	2.1	-14.3	8.2	2.8	1.2
CCS(=O)(=O)c1ncc(Cl)c(C(=O)Nc2ccc(C)cc2)n1	14.3	-4.5	7.8	2.7	-0.8	-0.7
O=C(O)CCCn1cc(NC(=O)c2c(F)cccc2F)cn1	1.3	4.1	15.2	-3.5	0.3	16.4*
O=C(CSc1nc2c(oc3ccccc32)c(=O)n1CC1CCCO1)NCc1ccc(F)cc1 (centres undefined)	-2.2	10.9	-12.5	5.5	1.8	1.0
COc1ccc(CCNC(=O)c2ccc3ccccc3n2)cc1OC	-11.3	3.0	2.6	8.1	6.9	1.9
